Screens deposited in PubChem by National Center for Advancing Translational Sciences (NCATS).
NPC1 prom act = activates the NPC1 promoter | Huh7 NPC1 promoter luciferase reporter, 24 h | Potency, µM (titrated, usually from 9.22 µM), without a hit: at the top dose activation, actives largely listed as activators | 320,000 compounds, 2.4% hits; also: % of control where 0% means no effect; nearly all actives have a fitted effect of over 60% in size
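Stably transfected Huh7 (NPC1 promoter→luciferase), 1500 cells/well in Opti-MEM + 10% FBS, 2 h settle, then compound 24 h at 37 °C. Luminescence after 10 min with Amplite reagent.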
SMN2 splice up = enhancers of SMN2 splice variant expression; 210,000 compounds, 2.8% hits; HEK293 SMN2-luciferase splicing reporter, luminescence, 30-36 h; Potency, µM (highest dose often 46.1 µM), without a hit: at the highest dose activity change, positive = activation, actives largely listed as activators; also: % of control where 0% means no effect; nearly all actives have a fitted effect of over 55% in size
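qHTS luciferase splicing reporter: luminescence rises when SMN2 exon 7 is included in transfected HEK293 cells. Compound exposure lasted 30-36 h at 37C, with 4.5 mM final sodium butyrate as control, followed by a ONE-Glo read.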
KinaseGlo FLuc = counter-screen: inhibitors of Kinase-Glo firefly luciferase. Q27757. AID 1379. Potency, µM (doses to about 38.3 µM), inactives show top-dose activity change, negative = inhibition, hits mostly inhibitors. 200,000 compounds, 0.28% hits. Kinase-Glo luciferase, ATP luminescence, 8 min; also: % is scaled to controls: 0 for no effect and ±100 for the full control effect; nearly all actives have a fitted effect of over 60% in size
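Recombinant Kinase-Glo luciferase, 10 uM ATP (linear range), luciferin; imidazole pH 7.2 / KCl / MgCl2 / Tween / BSA buffer; 8 min RT; luminescence.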
FLuc counter = counter-screen for miR-21 project: firefly luciferase inhibitors or activators; P08659; purified FLuc, Km substrates, luminescence inhibition; Potency, µM (titrated, usually from 57.5 µM), for inactives: at the top dose activity change, negative = inhibition, hits mostly inhibitors; 360,000 compounds, 6.9% hits; AID 588342;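 also: plate controls were vehicle for no effect and reference inhibitor for full effect; nearly all actives have a fitted effect of over 55% in size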
Target sequence (P08659 whole entry, looked up): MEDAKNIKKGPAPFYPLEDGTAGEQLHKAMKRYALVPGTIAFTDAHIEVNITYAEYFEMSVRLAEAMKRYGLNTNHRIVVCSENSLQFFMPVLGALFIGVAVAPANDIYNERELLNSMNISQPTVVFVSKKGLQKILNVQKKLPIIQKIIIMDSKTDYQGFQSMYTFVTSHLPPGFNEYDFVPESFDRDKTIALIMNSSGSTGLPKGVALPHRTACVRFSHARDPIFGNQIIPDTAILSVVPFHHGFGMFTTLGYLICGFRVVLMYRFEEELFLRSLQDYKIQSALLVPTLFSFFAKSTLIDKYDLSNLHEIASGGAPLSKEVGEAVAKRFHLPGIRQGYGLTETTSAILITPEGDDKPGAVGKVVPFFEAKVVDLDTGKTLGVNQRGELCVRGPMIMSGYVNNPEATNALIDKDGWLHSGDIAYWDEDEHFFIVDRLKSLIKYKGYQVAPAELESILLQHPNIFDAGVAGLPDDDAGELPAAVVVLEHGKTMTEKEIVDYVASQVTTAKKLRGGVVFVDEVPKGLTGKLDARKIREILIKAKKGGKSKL
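Purified P. pyralis luciferase (10nM final) with 10uM D-luciferin and 10uM ATP (Km levels) in 50mM Tris acetate pH 7.5, 10mM Mg acetate, 0.01% Tween-20, 0.05% BSA; qHTS 6-point titration, ~60 µM downward; luminescence read.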
Rab9 promoter act = activators of Rab9 promoter; 320,000 compounds, 2.8% hits; Huh7 Rab9 promoter-luciferase reporter, luminescence, 24 h; AID 485297; Potency, µM (top dose mostly 9.22 µM), without a hit: at the top dose activation, negative = inhibition, actives largely listed as activators; also: % of control where 0% means no effect; nearly all actives have a fitted effect of over 60% in size
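Steps: seed 1500 Huh7 Rab9-luc cells per well, rest 2 h at 37 °C; add compound in DMSO; incubate 24 h; add luciferase reagent, 10 min ambient; read luminescence.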
ELG1 genotoxic = genotoxicity induction in ELG1-luciferase HEK293T cells. HEK293T ELG1-luciferase reporter, luminescence, 16 h. Potency, µM (top dose mostly 46 µM), inactives show at the highest dose activity change, positive = activation, most hits filed as activators. 330,000 compounds, 1.3% hits; also: % of control where 0% means no effect; nearly all actives have a fitted effect of over 60% in size
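HEK293T cells expressing luciferase-tagged ELG1 were exposed to compound or DMSO vehicle for 16 hr at 37 °C and 5% CO2. Luciferase activity was then measured with ONE-Glo after 30 min at room temperature.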
Active calls of the source: *; u = inconclusive; x = not tested or not shown; [ ] = remark or other dose. Shown are actives, neighbours in structure and some others; about 7.5% of the full set was active somewhere. Calls follow the shape of the dose curve; as a rule, active = well fitted curve in the direction sought with a large enough effect; inconclusive = small, poorly fitted or top-dose-only effect, or another doubt; inactive = no such curve, though single readings can be large; an effect the other way counts as inactive or inconclusive. Potency is read from the fitted curve at half-maximal effect.

SMILES	NPC1 prom act	SMN2 splice up	KinaseGlo FLuc	FLuc counter	Rab9 promoter act	ELG1 genotoxic
COC(=O)Cc1ccc(NC(=S)Nc2ccccn2)cc1	14%	x	2%	21µM*	u	3%
COC(=O)N[C@@H](c1ccc(Br)cc1)C(C(=O)OC)C(=O)OC	x	20%	-2%	x	x	x
Cn1cccc1-c1nc2ccc(NC(=O)c3ccco3)cc2[nH]1	9%	36%	-5%	17µM*	27%	8%
O=C1CCc2cc(NS(=O)(=O)c3ccc(F)cc3)cc3c2N1CC3	-3%	x	x	2%	-1%	u
Oc1ccc(/C=C/c2ccc3cccc(O)c3n2)cc1Br	16%	x	x	17µM*	29%	18µM*
CC1CCc2c(sc(NC(=O)CSc3ncn[nH]3)c2C#N)C1 (stereo not drawn)	-43%	x	x	11µM*	-33%	-8%
N/C(=N\O)c1ccc(N2CCN(c3ncccc3C(F)(F)F)CC2)nc1	2.2µM*	x	x	12µM*	2.5µM*	u
NS(=O)(=O)c1ccc(NC(=O)/C=C/c2cccs2)cc1	13%	x	x	0%	1%	10%
CCn1ccc(C(=O)Nc2ncc(C)s2)n1	0.79µM*	x	x	u	0.79µM*	0%
Cc1cc(O)ccc1Nc1nc(-c2cccnc2)cs1	u	x	x	6µM*	0%	7%
CCCCNC(=O)/C=C/c1cccs1	10%	11%	-2%	u	18%	14%
CCCCN1C(=O)/C(=C2\SC(N3CCOCC3)=NC2=O)c2ccccc21	2µM*	x	x	u	2µM*	-2%
CC(C)(C)C(=O)Nc1nc2cc3c(cc2s1)OCO3	2µM*	x	x	4.8µM*	1.1µM*	u
Cc1cccc(NC(=O)CCc2c(C)nc3nc(CNC(=O)c4cccc(F)c4)nn3c2C)c1	x	3%	x	0%	x	x
O=C(Cn1c(=O)sc2ccccc21)Nc1ccc(O)cc1	11%	-13%	1%	8%	7%	-2%
CCN(CC)c1nn2c(=O)c(C(=O)NCCc3ccc(C)cc3)cnc2s1	x	x	x	3%	x	x
c1c[nH]cn1	x	-6%	x	x	x	x
COC(=O)c1sc(N/N=C/c2ccc(C(C)C)cc2)nc1C	29%	x	x	19µM*	u	13%
COc1cc(N)c(Cl)cc1C(=O)OCC(=O)N1CCCCCC1	1%	x	x	1%	-3%	3%
CCCc1cc(C(=O)Nc2cc(C)on2)no1	2%	5%	15%	21µM*	-5%	u
CC(=O)c1ccc(OCc2cc(C(=O)N3CCCCCCC3)no2)cc1	14%	x	x	u	28%	-6%
NC(=O)c1ccc(NC(=O)c2cccc(Oc3ccccc3)c2)cc1	-1%	-7%	1%	5%	-7%	10%
O=C(c1cn(-c2ccccc2)nc1-c1cccs1)N1CCOCC1	-1%	-8%	-1%	u	-4%	1%
COc1ccc(C(CNC(=O)c2cccc(S(=O)(=O)N3CCCCC3)c2)N2CCCC2)cc1 (stereo not drawn)	-2%	x	x	1%	-14%	-3%
O=[N+]([O-])c1cccc(-c2nc3ccc([N+](=O)[O-])cc3[nH]2)c1	21%	-73%	u	u	4µM*	-4%
SMILES	NPC1 prom act	SMN2 splice up	KinaseGlo FLuc	FLuc counter	Rab9 promoter act	ELG1 genotoxic
CC(C)(C)NC(=O)CSc1nc2ccc(Nc3nc(N4CCOCC4)nc(N4CCOCC4)n3)cc2s1	-4%	-49%	-2%	-16%	-12%	-18%
CC1CCC(NC(=O)c2ccc(CS(=O)(=O)c3cccc(C(F)(F)F)c3)o2)CC1 (stereo not drawn)	x	-12%	x	4%	x	x
CSc1ncc(Cl)c(C(=O)NCc2ccc(C)cc2)n1	x	-5%	x	3%	x	x
Cc1ccc(NC(=O)COc2ccc(Br)cc2CO)cc1	21%	-25%	-1%	13µM*	21%	18%
O=C(c1cc(-c2cccc(Cl)c2)nc2ccccc12)N1CCN(c2ccccn2)CC1	5%	x	x	19µM*	11%	-22%
O=C(Nc1cccc(C(=O)O)c1)/C(=C\C=C\c1ccccc1)NC(=O)c1ccccc1	-1%	1%	-3%	13µM*	-4%	-2%
O=C(NCC1CC1)Nc1ccc(Cl)cc1	u	x	x	17µM*	u	u
Cc1nn(C(C)C(=O)N2CCCCC2)c(=O)c2c1sc1ccccc12 (stereo not drawn)	-5%	-10%	0%	-4%	9%	-4%
COC(=O)c1cc(CSc2nc3ccccc3c(=O)n2C)oc1C	-6%	x	x	4%	-13%	-40%
Cc1ccc2nc(-c3ccc(NC(=O)c4ccco4)cc3)[nH]c2c1	1.6µM*	7.9µM*	-3%	3µM*	3.5µM*	2.1µM*
Cc1ccc(-n2ccnc(NCCc3ccc(S(N)(=O)=O)cc3)c2=O)c(C)c1	x	x	x	4%	x	x
CN(CCOc1ccccc1)S(=O)(=O)c1ccc2oc3ccccc3c2c1	5%	x	x	-4%	10%	-8%
C[C@H](CN(C)C)C(=O)c1ccccc1C(=O)O	x	-12%[9.22 µM]	-9%[7.66 µM]	x	x	x
Cc1ccccc1CSc1nc2c([nH]c3ccccc32)c(=O)n1-c1ccccc1	x	x	x	-6%	x	x
O=C(N/N=C/c1cccc(Oc2ccccc2)c1)c1cc[n+]([O-])cc1	0%	1%	2%	u	-4%	2%
Cc1nc2cc(NCc3ccc(Cl)cc3)ccc2n1C	0.45µM*	x	x	2.1µM*	0.45µM*	2.6µM*
CCc1ccc2c(c1)c1nc(C)sc1n2CC(=O)OC	1%	-13%	-5%	12µM*	-2%	-4%
CCc1ccccc1NC(=O)C1CCN(c2nc3ccccc3[nH]2)CC1	x	x	x	6%	x	x
